Most compounds without a hit are left out; they make up all but 4% or so of the library.
ERAP1 HTS inh: inhibitors of human ERAP1 aminopeptidase; inhibition, % at 10.7 µM; AID 652197; recombinant ERAP1, Leu-AMC fluorescence, 60 min; hit rate 0.15% among 340,000; Q9NZ08;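 active means mean replicate inhibition of at least 30%, or all replicates individually reaching that 30% level; inactive means mean below 30% and not every replicate reaching it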
FGF22 binding: shifts melting point of recombinant human FGF22; recombinant FGF22 thermal shift, SYPRO orange fluorescence; percent of sucrose octasulfate shift, DMSO zero; activity (Tm shift, normalised), % at 9.99 µM; hit rate 1.5% among 340,000; AID 651658;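 active means mean Tm shift, scaled 0 neutral to 100 positive control, at about 1.3% or above, every replicate too, limit read from the data; inconclusive means no clear call, values can overlap the other calls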
Target sequence (Q9HCT0 whole entry, looked up): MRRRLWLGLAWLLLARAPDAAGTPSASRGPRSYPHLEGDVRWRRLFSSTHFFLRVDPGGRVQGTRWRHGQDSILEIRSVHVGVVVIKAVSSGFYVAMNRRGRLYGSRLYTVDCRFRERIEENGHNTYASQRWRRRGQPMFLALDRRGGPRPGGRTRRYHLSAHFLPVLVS
MLL AF4-AF9 inh: inhibitors of human MLL-AF4/AF9 interaction; AlphaScreen, biotin-AF4 peptide binding to FLAG-AF9; inhibition, % at 10 µM; AID 651704; P42568; hit rate 0.47% among 350,000;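 active means every replicate reaching a set inhibition limit, whatever the replicate mean, cut at about 25% in these data; inconclusive means mean inhibition reaches that limit but some replicates miss it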
RAD52 inh: inhibitors of human RAD52 DNA annealing | recombinant RAD52 DNA annealing, FRET fluorescence | hit rate 0.46% among 360,000 | AID 651710 | inhibition, % at 18.7 µM;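 active means every replicate showing at least 50% inhibition; inconclusive means mean inhibition at least 50% but not in every replicate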
Target sequence (P43351 whole entry, looked up): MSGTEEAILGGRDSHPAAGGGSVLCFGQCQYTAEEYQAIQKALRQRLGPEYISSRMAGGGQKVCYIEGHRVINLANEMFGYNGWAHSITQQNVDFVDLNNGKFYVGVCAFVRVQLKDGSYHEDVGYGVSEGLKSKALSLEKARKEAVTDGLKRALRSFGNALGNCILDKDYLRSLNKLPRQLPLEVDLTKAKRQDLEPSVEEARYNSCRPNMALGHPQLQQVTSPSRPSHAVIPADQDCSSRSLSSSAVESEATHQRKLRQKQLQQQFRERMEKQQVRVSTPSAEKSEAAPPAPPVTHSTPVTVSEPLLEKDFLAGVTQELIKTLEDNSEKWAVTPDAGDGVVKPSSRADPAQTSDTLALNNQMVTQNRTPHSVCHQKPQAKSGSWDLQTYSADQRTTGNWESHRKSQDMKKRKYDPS
DENV2 CPE: inhibitors of DENV2 cytopathic effect | DENV2-infected cells, cytopathic effect rescue, plate reader | CPE inhibition, % at 9.99 µM | AID 651640 | hit rate 1.7% among 350,000; in the data active means CPE inhibition above about 20%, passing the limit was not always enough; inconclusive means no clear call, values can overlap the other calls; tested in BHK-21 cells
Numbers stand for hits; i = inactive; ? = inconclusive; nt = no result shown.

SMILES	ERAP1 HTS inh	FGF22 binding	MLL AF4-AF9 inh	RAD52 inh	DENV2 CPE
CC1=NN(c2ccc(C)c(C)c2)C(=O)/C1=C\C=C\c1ccc([N+](=O)[O-])o1	i	43	i	i	i
CCNC(=O)C[C@@H]1CC[C@H]2[C@H](COc3ccc(NC(=O)NC(C)C)cc3C(=O)N2C)O1	i	i	i	i	i
CCSC1=NCCN1S(=O)(=O)c1ccc(Cl)cc1	i	43.0	i	i	i
COc1ccc2c3c(n(C)c2c1)[C@@H](CO)N(C(C)=O)CC31CN(C(=O)C2CCOCC2)C1	i	i	i	i	i
COc1cc(NC(C)CCCNC(C)C)c2ncccc2c1OC (centres undefined)	i	i	i	i	i
CCNC(=O)C[C@@H]1CC[C@H](NC(=O)C2CCC2)[C@H](CO)O1	i	i	i	i	i
O=C(Nc1ccccc1)Nc1ccc2c(c1)[C@H]1C[C@H](CC(=O)N3CCOCC3)O[C@@H](CO)[C@H]1O2	nt	i	nt	nt	i
C[C@@H]1CN([C@H](C)CO)C(=O)Cc2cc(NC(=O)c3ccncc3)ccc2O[C@H]1CN(C)S(=O)(=O)c1ccc(F)cc1	i	i	i	i	i
CNC[C@H]1Oc2c(NS(=O)(=O)c3ccc(Cl)cc3)cccc2C(=O)N([C@@H](C)CO)C[C@@H]1C	i	i	i	i	94.0
C[C@@H]1CN([C@@H](C)CO)C(=O)Cc2cc(NS(=O)(=O)c3cn(C)cn3)ccc2O[C@H]1CN(C)Cc1ccc(Cl)c(Cl)c1	i	i	i	i	nt
CCC(=O)N1CC2(C1)CN(C(=O)Cc1ccccc1)[C@@H](CO)c1c2c2ccc(OC)cc2n1C	i	i	i	i	i
COc1ccc(S(=O)(=O)Nc2cccc3c2O[C@H](CN(C)C(=O)NC(C)C)[C@@H](C)CN([C@@H](C)CO)C3=O)cc1	i	i	i	i	i
Cc1ccc(-c2nc3ccc([N+](=O)[O-])cc3[nH]2)cc1	i	1.5	i	i	i
COc1ccc(C(C(N)=O)c2ncc(C(F)(F)F)cc2Cl)cc1OC (centres undefined)	i	43.4	i	i	i
CCOc1ccc(C(=O)NCC(c2ccco2)N2CCOCC2)cc1 (centres undefined)	i	i	i	i	26
CO[C@@H]1CN(C)C(=O)c2cc(NC(=O)C3CCOCC3)ccc2OC[C@@H](C)N(CC2CC2)C[C@@H]1C	i	i	i	i	i
COCCNC(=O)CS(=O)Cc1nc(-c2ccc(Cl)cc2)oc1C (centres undefined)	i	i	i	i	63.6
Cc1[nH]c(=O)c(C#N)c(C)c1CCC(=O)NCc1cccc(C(F)(F)F)c1	i	i	i	i	27.7
COc1cc(/C=C2\C(=N)N3N=C(S(C)(=O)=O)SC3=NC2=O)cc(OC)c1OCCOc1cccc(C)c1	i	2.0	i	i	i
CCCCNC(=O)CN1C(=O)NC(CCc2ccccc2)C1=O (centres undefined)	i	43	i	i	i
CNS(=O)(=O)c1cc(C(=O)O)ccc1OC	i	43.0	i	i	i
C[C@H](CO)N1C[C@H](C)[C@@H](CN(C)C(=O)Nc2cccc3ccccc23)Oc2ccc(NC(=O)Nc3ccc4c(c3)OCO4)cc2CC1=O	i	i	i	i	i
C[C@@H]1CCCCO[C@@H](CN(C)C(=O)Nc2cccc3ccccc23)[C@H](C)CN([C@H](C)CO)C(=O)c2cc(NS(=O)(=O)c3ccc(Cl)cc3)ccc2O1	i	2.1	i	i	i
COc1ccc2c3c(n(C)c2c1)[C@@H](CO)NCC31CN(Cc2ccccc2Cl)C1	i	nt	38.5	i	i
COc1ccc(CN(C)C[C@H]2Oc3ccc(NC(=O)Cc4ccccc4)cc3C(=O)N([C@H](C)CO)C[C@H]2C)cc1	i	i	i	i	i
SMILES	ERAP1 HTS inh	FGF22 binding	MLL AF4-AF9 inh	RAD52 inh	DENV2 CPE
CCCN(C)C[C@H]1OCCCC[C@H](C)Oc2ccc(NC(=O)Nc3ccc(C(F)(F)F)cc3)cc2C(=O)N([C@@H](C)CO)C[C@H]1C	i	i	i	i	i
COc1ccc(CN(C)C[C@@H]2Oc3ccc(NC(=O)Cc4cn(C)c5ccccc45)cc3C(=O)N([C@@H](C)CO)C[C@@H]2C)cc1	i	i	i	i	i
Cc1ccc(-c2nc(NC(=O)c3cc(C(C)(C)C)nn3C)sc2C)cc1Cl	i	i	?	i	54.5
C[C@H](CO)N1C[C@H](C)[C@H](CN(C)C(=O)Nc2ccccc2F)Oc2ncc(C#CCN(C)C)cc2C1=O	i	i	i	i	72.3
COc1cccc(CNC(=O)C[C@@H]2CC[C@H](NC(=O)C3CCC3)[C@@H](CO)O2)c1	i	i	i	i	i
C[C@@H](NC(=O)C[C@H]1C=C[C@H](NC(=O)C2CCC2)[C@@H](CO)O1)c1ccccc1	i	i	i	i	i
CCCCCCCCOC(=O)C[N+](C)(C)C/C=C(/C)Cl	i	i	i	i	i
CCOc1ccc(NC(=O)NC(C)CC)cc1 (centres undefined)	i	42.9	i	i	nt
Cc1ccc(C(=O)Nc2nnc(CC(=O)N/N=C/c3ccncc3)s2)cc1	i	43.9	i	i	i
CC(CCCN1CCCC1)Nc1ccnc2cc(Cl)ccc12 (centres undefined)	i	i	i	51.0	?
O=C(C[C@@H]1C[C@H]2c3cc(NC(=O)c4ccc5c(c4)OCO5)ccc3O[C@H]2[C@@H](CO)O1)NCC1CC1	i	i	i	i	26.8
O=C(CSc1nccn(-c2ccc(F)c(Cl)c2)c1=O)NC1CCCC1	i	i	i	i	22
COc1cc(C=c2c3ccccc3n3c2cc(-c2ccccc2)[n+]3C)cc(OC)c1OC	i	i	29	i	i
CN1CCN(C(=O)C2=C[C@H](C(C)(C)C)C[C@H](OCc3ccc(CO)cc3)O2)CC1	i	i	i	i	i
C=CC[C@@H](CC(=O)N[C@H](CO)Cc1ccccc1)C(=O)N[C@@H](C)COC(=O)[C@@H](CC=C)Cc1ccc(F)cc1	i	i	i	i	41
CC(C)NC[C@H]1[C@@H](c2ccc(C3=CCCC3)cc2)[C@@H](CO)N1C(=O)CC1CC1	i	nt	i	i	i
CCCN1C[C@@H](C)[C@H](OC)CN(C)C(=O)c2ccc(NC(=O)Nc3c(C)noc3C)cc2OC[C@@H]1C	i	i	i	i	22.4
CCC(=O)Nc1ccc2c(c1)OC[C@@H](C)NC[C@H](C)[C@@H](OC)CN(C)C2=O	i	i	i	i	27.7
CC(=O)NC(C)c1nc2ccccc2n1CC(=O)N1C(C)CCCC1C (centres undefined)	i	44	i	i	i
COc1ccc2c3c([nH]c2c1)[C@@H](CO)N(C(=O)c1ccccn1)CC31CCN(C(=O)C2CCC2)CC1	i	i	i	i	i
O=S(=O)(c1ccc(F)cc1)N1CCN(CC(O)COCc2ccccc2)CC1 (centres undefined)	i	i	i	i	i
COc1ccc2c3c(n(C)c2c1)[C@@H](CO)N(C(=O)Nc1ccc(F)cc1)CC31CCN(S(=O)(=O)c2cn(C)cn2)CC1	i	i	i	i	i
COC1=CC(=O)OC(c2cccc([N+](=O)[O-])c2)C1 (centres undefined)	i	i	nt	i	41.2
COc1ccc2c3c(n(C)c2c1)[C@@H](CO)N(Cc1ccccc1F)CC31CCN(CC2CC2)CC1	i	i	32.8	i	i
COc1ccc2c3c([nH]c2c1)[C@@H](CO)NCC31CN(S(=O)(=O)c2ccccc2)C1	nt	i	i	nt	i
O=C(C[C@@H]1CC[C@@H]2[C@H](COC[C@@H](O)CN2S(=O)(=O)c2ccc(F)cc2)O1)NCc1ccc(Cl)c(Cl)c1	i	i	i	i	29.1
